Source: PubChem BioAssay (Tox21)
Where “and” joins values, the source holds several entries; their conditions need not be identical. Equal values may be shown once. Inconclusive results are not listed. Calls of active or inactive are those of the source. Unless noted, calls follow the shape of the full dose curve.

Assays:
[1] = Nuclear factor erythroid 2-related factor 2/antioxidant responsive element (Nrf2/ARE) small molecule agonists: qHTS cell viability counter screen in human keratinocytes (AID 1919968; active = well fitted curve in the direction sought with a large enough effect in the repeat runs; an effect the other way counts as inactive or inconclusive; also: nearly all actives have a fitted effect of over 55% in size; also: potency is read from the fitted curve at half-maximal effect)
Method in brief: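 Seed 1,500 KeratinoSens cells per well, then incubate 5 h at 37 C/5% CO2. Add compounds in DMSO and incubate 23 h. Add CellTiter-Fluor, wait 1 h and read fluorescence.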

[2] = Nuclear factor erythroid 2-related factor 2/antioxidant responsive element (Nrf2/ARE) small molecule agonists: luciferase reporter gene qHTS assay in human keratinocytes (AID 1919969); also: nearly all actives have a fitted effect of over 35% in size; also: potency is read from the fitted curve at half-maximal effect
[3] = molecular target: KiSS-1 receptor (Homo sapiens) (UniProt Q969F8); test: Human kisspeptin (KISS1R) small molecule agonists, calcium flux assay in KISS1R-HEK293 cells (AID 1920064; active = well fitted curve in the direction sought with a large enough effect in the repeat runs; an effect the other way counts as inactive or inconclusive; also: potency is read from the fitted curve at half-maximal effect)
Method in brief: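 Cells plated and incubated 18 h; dye added, 1 h at 37 C; compounds in DMSO pinned in; signal read at 480/540 nm every second for 3 min. Each compound tested at 15 concentrations in triplicate.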

[4] = G protein-coupled receptor (GPCR) small molecule agonists, calcium flux assay: HEK293 wild type cell line counter screen (AID 1920065); also: potency is read from the fitted curve at half-maximal effect
Method in brief: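 Counter-screen of the Tox21 10K library for non-specific calcium release: dye-loaded cells received compounds in DMSO and were monitored by kinetic fluorescence (480/540 nm, 3 min). Fifteen concentrations, run in triplicate.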

[5] = p53 small molecule agonists, cell-based qHTS assay with rat liver microsomes (AID 1963578)
Method in brief: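 With rat liver microsomes and NADPH present (0.5 mg/mL final each), p53RE-bla cells are treated with compound for 16 h at 37 C. LiveBLAzer detection mixture is then applied for 2 h at room temperature in the dark.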

[6] = p53 small molecule agonists, cell-based qHTS assay: qHTS cell viability counter screen (AID 1963581); also: nearly all actives have a fitted effect of over 45% in size
Method in brief: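 Cells: HCT-116 with p53 response element-driven beta-lactamase. Treatment: 16 h, 37 C, compounds in DMSO. Read: CellTiter-Glo luminescence after 30 min RT.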

[7] = molecular target: 5-hydroxytryptamine receptor 2A (Homo sapiens) (UniProt P28223); test: 5-hydroxytryptamine receptor 2A (HTR2A) small molecule antagonists, cell-based qHTS assay (AID 1963586); also: nearly all actives have a fitted effect of over 45% in size; also: potency is read from the fitted curve at half-maximal effect
Method in brief: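 Antagonist-mode intracellular calcium assay: DOI (4 nM) added after 5 min compound pre-incubation at room temperature to dye-loaded HTR2A-CHO cells. Fluorescence followed for 3 min, sampled every second.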

[8] = molecular target: Muscarinic acetylcholine receptor M1 (Homo sapiens) (UniProt P11229); test: Cholinergic receptor muscarinic 1 (CHRM1) small molecule agonists, cell-based qHTS assay (AID 1963589); also: nearly all actives have a fitted effect of over 35% in size; also: potency is read from the fitted curve at half-maximal effect
Method in brief: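 Agonist-mode qHTS in CHO cells stably carrying human muscarinic M1. Intracellular calcium is tracked by fluorescence every second after compound transfer; each compound runs at 15 concentrations in three independent runs.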

[9] = molecular target: D(2) dopamine receptor (Homo sapiens) (UniProt P14416); test: Dopamine D2 receptor (DRD2) small molecule antagonists, cell-based qHTS assay (AID 1963595; active = well fitted inhibition curve with a large enough effect in the signal ratio in the repeat runs, with a control signal flat; the % refers to the signal ratio; also: potency is read from the fitted curve at half-maximal effect)
Method in brief: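 HEK293 cells stably expressing DRD2 were preincubated with 0.1 mM Ro20-1724, then with compound for 10 min at room temperature. Cells were stimulated with 200 nM NKH477 plus 12 nM quinpirole for 30 min, and cAMP was read by HTRF.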

[10] = p53 small molecule agonists, cell-based qHTS assay with human liver microsomes: qHTS cell viability counter screen (AID 1963579); also: nearly all actives have a fitted effect of over 45% in size
Method in brief: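 In this multiplexed counter screen, the reporter plates were subsequently treated with CellTiter-Glo so that cell viability, reflected by luminescence, could be recorded for p53RE-bla cells dosed 16 h with compounds under microsomal activation (HLM and NADPH).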

[11] = p53 small molecule agonists, cell-based qHTS assay with rat liver microsomes: qHTS cell viability counter screen (AID 1963580); also: nearly all actives have a fitted effect of over 45% in size
Method in brief: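 In HCT-116 cells carrying a p53 response element-bla reporter, compounds were metabolically activated in situ by rat liver microsomes with NADPH over 16 h. Cell ATP content then served as the cytotoxicity measure.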

[12] = molecular target: 5-hydroxytryptamine receptor 2A (Homo sapiens) (UniProt P28223); test: 5-hydroxytryptamine receptor 2A (HTR2A) small molecule agonists, cell-based qHTS assay (AID 1963587); also: nearly all actives have a fitted effect of over 30% in size
Method in brief: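 HTR2A-CHO cells, plated 18 h at 37 C/5% CO2, dye-loaded 1 h at 37 C; compounds in DMSO added by pin tool (agonist mode). Intracellular calcium flux read as kinetic fluorescence on FDSS over 2 min at 1 s intervals.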

[13] = molecular target: Muscarinic acetylcholine receptor M1 (Homo sapiens) (UniProt P11229); test: Cholinergic receptor muscarinic 1 (CHRM1) small molecule antagonists, cell-based qHTS assay (AID 1963588); also: nearly all actives have a fitted effect of over 40% in size
Method in brief: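 CHRM1-CHO calcium-flux assay, antagonist mode. Cells were seeded 18 h, dye-loaded 1 h at 37 C and given compound for 5 min at RT, then acetylcholine was added at 50nM. FDSS fluorescence was read 3 min; 15 concentrations, three runs.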

[14] = cAMP Responsive Elements (CRE) small molecule agonists, cell-based qHTS assay (AID 1963590)
Method in brief: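 Agonist mode qHTS in CRE-bla HEK 293T cells: compounds dosed from DMSO for 3 h at 37 C/5% CO2, followed by LiveBLAzer B/G FRET substrate for 2 h at room temperature.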

[15] = cAMP Responsive Elements (CRE) small molecule antagonists, cell-based qHTS assay (AID 1963591; active = well fitted inhibition curve with a large enough effect in the signal ratio in the repeat runs, not every such curve was filed as active; the % refers to the signal ratio)
Method in brief: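 Antagonist mode: test compounds are co-incubated with the adenylyl cyclase activator NKH477 (0.25 uM final) on CRE-bla HEK293T cells for 3 h at 37 °C, followed by LiveBLAzer substrate loading.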

[16] = molecular target: Beta-2 adrenergic receptor (Homo sapiens) (UniProt P07550); test: Adrenergic beta2 receptor (ADRB2) small molecule antagonists, cell-based qHTS assay (AID 1963592); also: series mostly up to about 92 µM; nearly all actives have a fitted effect of over 50% in size
Method in brief: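 Cells (CHO, stable ADRB2 overexpression) incubated 18-20hr at 37C; compounds added from DMSO; agonist mix (1nM isoproterenol, 100uM IBMX, 25uM Ro-20-1724) added; 0.5hr RT; d2-cAMP and anti-cAMP-cryptate added; 1hr RT; 665/615 nm read.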

[17] = molecular target: Gonadotropin-releasing hormone receptor (Homo sapiens) (UniProt P30968); test: Human gonadotropin-releasing hormone receptor (GnRHR) small molecule agonists, calcium flux assay in GnRHR-HEK293 cells (AID 1920063); also: nearly all actives have a fitted effect of over 35% in size
Method in brief: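 Cells: HEK293 stably expressing human GnRHR. Steps: overnight (18 h) culture, 1 h calcium dye loading at 37 C, compound addition, kinetic fluorescence read at 480/540 nm. Each compound tested at 15 concentrations in triplicate.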

[18] = p53 small molecule agonists, cell-based qHTS assay with human liver microsomes (AID 1963577);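 also: p53 response element beta-lactamase reporter cells with liver microsomes plus NADPH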
Method in brief: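 16 h, 37 C exposure of p53RE-bla cells to compounds with human liver microsomes and NADPH (0.5 mg/mL final each); detection via LiveBLAzer mixture, 2 h dark at room temperature.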

[19] = p53 small molecule agonists, cell-based qHTS assay (AID 1963582; active = well fitted activation curve with a large enough effect in the signal ratio in the repeat runs, not every such curve was filed as active; the % refers to the signal ratio)
Method in brief: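 Quantitative HTS in p53RE-bla cells: after a 5 h settling period, compounds delivered in DMSO were left on cells for 16 h at 37 C, and reporter induction was measured as fluorescence following 2 h substrate loading.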

[20] = molecular target: D(2) dopamine receptor (Homo sapiens) (UniProt P14416); test: Dopamine D2 receptor (DRD2) small molecule agonists, cell-based qHTS assay (AID 1963594); also: nearly all actives have a fitted effect of over 35% in size
Method in brief: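 HEK293 cells stably expressing DRD2 were cultured 24 h at 37 C, then given Ro20-1724 (0.1 mM final) and compounds for 10 min at room temperature. NKH477 (200nM) was then added for 30 min. cAMP was read by HTRF.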

Measured: Potency

Sequence of Beta-2 adrenergic receptor (Homo sapiens) (P07550 whole entry, looked up): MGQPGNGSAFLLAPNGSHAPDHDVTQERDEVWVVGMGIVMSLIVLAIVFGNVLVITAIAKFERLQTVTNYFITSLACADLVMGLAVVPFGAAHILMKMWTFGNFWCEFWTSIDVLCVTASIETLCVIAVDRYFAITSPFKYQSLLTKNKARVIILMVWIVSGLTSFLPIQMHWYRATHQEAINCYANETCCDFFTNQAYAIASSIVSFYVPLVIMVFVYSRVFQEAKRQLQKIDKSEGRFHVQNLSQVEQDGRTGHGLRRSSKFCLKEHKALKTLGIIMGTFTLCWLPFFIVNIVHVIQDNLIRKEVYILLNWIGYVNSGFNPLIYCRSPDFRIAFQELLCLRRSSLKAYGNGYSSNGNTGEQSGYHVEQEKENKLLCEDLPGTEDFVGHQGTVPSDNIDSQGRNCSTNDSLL
Sequence of D(2) dopamine receptor (Homo sapiens) (P14416 whole entry, looked up): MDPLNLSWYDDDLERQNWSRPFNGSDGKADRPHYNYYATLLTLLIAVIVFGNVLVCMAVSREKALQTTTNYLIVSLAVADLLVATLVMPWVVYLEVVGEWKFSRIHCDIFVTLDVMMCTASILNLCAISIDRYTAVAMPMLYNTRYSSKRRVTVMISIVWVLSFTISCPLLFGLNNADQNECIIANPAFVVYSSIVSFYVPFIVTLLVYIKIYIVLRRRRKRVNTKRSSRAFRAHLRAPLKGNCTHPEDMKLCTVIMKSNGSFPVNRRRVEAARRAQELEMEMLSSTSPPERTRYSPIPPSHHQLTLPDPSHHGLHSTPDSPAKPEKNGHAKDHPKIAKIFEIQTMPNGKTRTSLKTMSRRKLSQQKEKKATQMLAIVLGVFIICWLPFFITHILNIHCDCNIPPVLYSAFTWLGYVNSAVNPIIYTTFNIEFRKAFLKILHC
Sequence of KiSS-1 receptor (Homo sapiens) (Q969F8 whole entry, looked up): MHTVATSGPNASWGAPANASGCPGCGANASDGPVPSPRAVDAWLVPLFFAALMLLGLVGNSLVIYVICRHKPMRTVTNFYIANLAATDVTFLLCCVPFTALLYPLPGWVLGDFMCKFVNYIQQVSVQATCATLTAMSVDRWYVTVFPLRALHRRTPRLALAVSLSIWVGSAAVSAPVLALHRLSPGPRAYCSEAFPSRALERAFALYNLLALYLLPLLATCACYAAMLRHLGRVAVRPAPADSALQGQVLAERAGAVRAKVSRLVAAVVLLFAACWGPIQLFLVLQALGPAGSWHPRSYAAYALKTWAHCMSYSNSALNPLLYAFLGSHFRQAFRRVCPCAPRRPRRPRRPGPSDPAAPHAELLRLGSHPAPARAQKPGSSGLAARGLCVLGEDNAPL
Sequence of Gonadotropin-releasing hormone receptor (Homo sapiens) (P30968 whole entry, looked up): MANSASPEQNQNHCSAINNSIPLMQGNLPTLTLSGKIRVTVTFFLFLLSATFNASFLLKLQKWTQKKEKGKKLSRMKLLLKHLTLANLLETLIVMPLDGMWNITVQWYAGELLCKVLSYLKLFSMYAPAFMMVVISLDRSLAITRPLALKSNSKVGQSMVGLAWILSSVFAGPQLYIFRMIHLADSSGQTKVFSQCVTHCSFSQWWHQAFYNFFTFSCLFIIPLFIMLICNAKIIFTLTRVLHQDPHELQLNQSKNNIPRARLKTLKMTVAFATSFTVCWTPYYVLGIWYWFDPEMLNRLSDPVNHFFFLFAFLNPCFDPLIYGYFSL
Sequence of 5-hydroxytryptamine receptor 2A (Homo sapiens) (P28223 whole entry, looked up): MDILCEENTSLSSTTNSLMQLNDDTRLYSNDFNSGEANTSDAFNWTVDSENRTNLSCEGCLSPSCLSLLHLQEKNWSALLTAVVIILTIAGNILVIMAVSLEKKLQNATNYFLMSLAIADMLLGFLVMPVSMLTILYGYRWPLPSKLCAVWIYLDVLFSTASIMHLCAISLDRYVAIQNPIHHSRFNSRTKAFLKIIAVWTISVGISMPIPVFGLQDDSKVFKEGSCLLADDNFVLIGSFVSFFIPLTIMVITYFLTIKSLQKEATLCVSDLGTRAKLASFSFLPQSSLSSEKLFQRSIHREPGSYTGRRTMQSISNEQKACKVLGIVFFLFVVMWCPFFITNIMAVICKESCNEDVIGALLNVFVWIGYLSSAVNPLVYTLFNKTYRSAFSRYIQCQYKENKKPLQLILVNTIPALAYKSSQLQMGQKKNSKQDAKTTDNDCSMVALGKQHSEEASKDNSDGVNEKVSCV
Sequence of Muscarinic acetylcholine receptor M1 (Homo sapiens) (P11229 whole entry, looked up): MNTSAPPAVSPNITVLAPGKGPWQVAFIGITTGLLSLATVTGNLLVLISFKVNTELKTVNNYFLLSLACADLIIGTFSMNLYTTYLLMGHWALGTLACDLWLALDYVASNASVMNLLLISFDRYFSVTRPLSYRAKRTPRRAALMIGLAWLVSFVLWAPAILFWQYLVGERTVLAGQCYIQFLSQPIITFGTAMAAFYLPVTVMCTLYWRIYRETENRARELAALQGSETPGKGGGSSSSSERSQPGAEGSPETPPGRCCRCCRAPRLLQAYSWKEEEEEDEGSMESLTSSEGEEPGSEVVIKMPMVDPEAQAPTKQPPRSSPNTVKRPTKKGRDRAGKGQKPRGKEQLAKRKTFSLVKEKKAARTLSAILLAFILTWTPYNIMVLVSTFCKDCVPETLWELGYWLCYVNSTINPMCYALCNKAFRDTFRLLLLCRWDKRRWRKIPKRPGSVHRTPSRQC

CN(C)S(=O)(=O)N(SC(F)(Cl)Cl)c1ccccc1
inactive: [5] | [6] | [7]
active: [1] 13.7 µM | [2] 4.86 µM | [3] 54.9 µM | [4] 38.9 µM | [8] 43.6 µM | [9] 5.45 µM

O=C(O)c1c(Cl)ccc2cc(Cl)cnc12
not listed: [4] | [5] | [7] | [17] | [18] | [19] | [20]
inactive: all other assays above

Clc1ccc2ccccc2c1
not listed: [2] | [15]
inactive: all other assays above

CCC(Cl)CCl (centres undefined)
not listed: [5] | [7] | [13] | [16] | [17] | [18] | [19]
inactive: all other assays above

CCCCNP(N)(N)=S
not listed: [2]
inactive: all other assays above

CC#C[C@]1(O)CC[C@H]2[C@@H]3C[C@H](C)C4=CC(=O)CC[C@]4(C)[C@H]3CC[C@@]21C
not listed: [7] | [8] | [14] | [15] | [17] | [18]
inactive: all other assays above

C[C@H](N)C(=O)c1ccccc1
not listed: [5] | [8] | [17] | [18] | [19] | [20]
inactive: all other assays above

Cc1ccn2nc(S(=O)(=O)Nc3c(F)cccc3F)nc2n1
not listed: [5] | [12] | [17] | [18] | [19]
inactive: all other assays above

CN(C)CCc1c[nH]c2ccccc12
active: [2] 108 µM | [7] 16.6 nM
not listed: [5] | [6] | [10] | [12] | [17] | [18] | [19]
inactive: all other assays above

Clc1ccc(C(Cl)(Cl)Cl)cc1Cl
not listed: [2] | [12]
inactive: all other assays above

FC(F)C(F)(F)OCC(Cn1cncn1)c1ccc(Cl)cc1Cl (centres undefined)
not listed: [2] | [9] | [11] | [14] | [15]
inactive: all other assays above

CCCCCC[N+](=O)[O-]
not listed: [2] | [13]
inactive: all other assays above

O=[N+]([O-])c1ccc(Nc2ccccc2)cc1
active: [1] 61.6 µM | [7] 16.9 µM and 16.8 µM
not listed: [2] | [6] | [14] | [15] | [19]
inactive: all other assays above
